Activation (% of control) data for 22 molecules are collected here from PubChem BioAssay AID932 (The Scripps Research Institute Molecular Screening Center, 2007).

Structures are written as SMILES. The campaign covered roughly 200,000 compounds. About 5,100 (2.5%) were called active.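 The calls were made as follows: active = activation above the screen-wide mean activation plus 3 SD (cut at about 130% in these data); inactive = the rest.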 For the sample, actives were picked, then their nearest neighbours and some compounds at random.

The nature of the assay: potentiators of IFN-gamma driven STAT1 reporter – cell-based, HTS, luciferase reporter, primary screen (AID 932).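 Also: raw ratio to IFN-gamma control signal so 100% means no change and 0% no light.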 The settings on record: NIH 3T3 STAT1-luciferase reporter, luminescence, at 5.5 µM, hits give high values, 100% = IFN-gamma alone, no compound. (A reporter such as luciferase makes a cellular process visible.)
As to `O=C(C[n+]1ccccc1)N/N=C/c1ccc(O)cc1`, the activation (% of control) was 97.6% (inactive).

As to `CNC(=O)NC(=O)CSc1nnc(-c2ccc(F)cc2)n1CC1CCCO1` (configuration not stated), the activation (% of control) is 103% (inactive).

Turning to `CCC(=O)NC(=Nc1nc2ccccc2s1)NC(=O)CC`, the activation (% of control) is 180% (active).

For the molecule `Cc1ccc(O)c(CCc2ccccc2)n1`, the activation (% of control) is 104% (inactive).

Take `O=C(CN(CC1CCCO1)C(=O)CNS(=O)(=O)c1ccc(F)cc1)NCc1ccco1` (configuration not stated): the activation (% of control) is 109% (inactive).

Regarding `Cc1cc(C)nc(NNC2=CC(=O)CC(C)(C)C2)n1`, the activation (% of control) is 115% (inactive).

As for `Cn1c(CNC(=O)c2ccccc2F)nnc1SCc1ccc(F)cc1`, the activation (% of control) is 103% (inactive).

Turning to `CCN(CCn1cccn1)C(=O)CC1C(=O)NCCN1Cc1cccc(OC)c1OC` (configuration not stated), the activation (% of control) was 96.3% (inactive).

Consider `Cc1ccc(NC(=O)CC2S/C(=N/N=C3\CCCc4ccccc43)NC2=O)cc1` (configuration not stated), for which the activation (% of control) was 107% (inactive).

Turning to `CCN1CCN(C(C(=O)NC2CCCC2)c2cc3c(cc2[N+](=O)[O-])OCO3)CC1` (configuration not stated), the activation (% of control) is 107% (inactive).

As for `O=C(c1cc(-c2ccccc2O)on1)N1CCCC1`, the activation (% of control) was 108% (inactive).

For the molecule `Cc1cccc(C(=O)c2cccc(C)c2)c1`, the activation (% of control) is 103% (inactive).

`CCn1c(SCC(=O)N(C)C2CCS(=O)(=O)C2)nnc1-c1cccs1` (configuration not stated): the activation (% of control) is 97.1% (inactive).

Take `Cc1csc(NC(=O)Nc2ccccc2[N+](=O)[O-])n1`: the activation (% of control) is 133% (active).

Consider `CNC(=O)/C(C#N)=C/c1c(F)cccc1Cl`, for which the activation (% of control) was 82.9% (inactive).

`CCN1CCc2nc(NC(=O)c3cc(F)c(F)cc3Cl)sc2C1`: the activation (% of control) is 111% (inactive).

With `CCOC(=O)N/N=C/c1cccnc1`, the activation (% of control) was 102% (inactive).

For the molecule `COc1cc(SC)ccc1C(=O)NCCOc1ccccc1Cl`, the activation (% of control) was 141% (active).

As to `COc1ccc(Br)cc1C(=O)Nc1cccc(C)c1C`, the activation (% of control) is 95.7% (inactive).

For `O=C(Nc1ccc(Oc2ccccc2)cc1)c1ccco1`, the activation (% of control) was 132% (active).

As for `CCN(CC)c1ccc(C(=O)c2cnc(/N=C/N(C)C)s2)cc1`, the activation (% of control) is 118% (inactive).

Regarding `O=C(O)c1ccc(NC(=O)c2cn(-c3ccccc3)nc2-c2ccc(Cl)cc2)cc1`, the activation (% of control) was 122% (inactive).
